Results: PubChem BioAssay (Tox21)
Results filed as inconclusive are left out. The source made the active and inactive calls. Unless noted, calls come from the whole dose curve; as a rule, active = well fitted curve in the direction sought with a large enough effect in the repeat runs; inconclusive = weak or mixed curves; inactive = no such curve, though single readings can be large; an effect the other way counts as inactive or inconclusive. Positions of bridges follow the written chain, without caps; N, C: chain ends. Where a SMILES comes first, the peptide text is derived from it. Non-standard residues stand in square brackets, D forms with d. Residues, ends and D or L forms follow the SMILES beside them. hArg = N=C(N)NCCCC[C@H](N)C(=O)O; Mpa = O=C(O)CCS

Key:
[1] = qHTS assay to identify small molecule HDAC inhibitors (AID 1259364);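 note: wild-type HCT-116 cells with endogenous class I/II HDAC activity; top concentration of the series differs between compounds; nearly all actives have a fitted effect of over 45% in size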
Method in brief: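 Read-out: luminescence of HDAC-Glo I/II reagent, 30 min RT, reflecting class I/II deacetylase activity in whole HCT-116 cells pre-exposed 2 h to DMSO-dissolved compounds.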

[2] = qHTS assay to identify small molecule HDAC inhibitors - cell viability counter screen (AID 1259365); note: series mostly up to about 92 µM; nearly all actives have a fitted effect of over 50% in size
Method in brief: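 HCT-116 wild-type, overnight attachment; 2hr drug exposure, 37C; CellTiter-Glo luminescent ATP readout after 30min RT.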

[3] = qHTS assay to identify small molecule agonists of the sonic hedgehog signaling (Shh) pathway - cell viability counter screen (AID 1259366); note: nearly all actives have a fitted effect of over 50% in size
Method in brief: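 Compounds in DMSO were pin-transferred onto 3T3 Gli1-Luc cells that had settled 4hr; plates then stood 24hr at 37C and 5% CO2. One hour before the end, CellTiter-Fluor was added and fluorescence recorded.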

[4] = qHTS assay to identify small molecule agonists of the sonic hedgehog signaling (Shh) pathway (AID 1259368; calls by dose curve;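 note: NIH/3T3-derived 3T3Gli1-Luc cells carrying a stable Gli1-driven firefly luciferase reporter; series mostly up to about 92 µM; nearly all actives have a fitted effect of over 15% in size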)
Method in brief: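 A Gli1 transcriptional response element controlled firefly luciferase in 3T3Gli1-Luc cells. Compounds and a positive control were added 4 hr after plating, and cells were incubated a further 24 hr at 37 C before luminescence detection.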

[5] = molecular target: Estrogen receptor beta (Homo sapiens) (UniProt Q92731); experiment: qHTS assay to identify small molecule agonists of the estrogen receptor beta (ER-beta) signaling pathway (AID 1259377; active = well fitted activation curve with a large enough effect in the signal ratio in the repeat runs, not every such curve was filed as active; the % refers to the signal ratio)
Method in brief: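 qHTS in ER-beta-UAS-bla HEK293T cells: 6 hr settling, then 16 hr compound at 37C, then LiveBLAzer substrate 2 h at RT before fluorescence reading.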

[6] = molecular target: Estrogen receptor beta (Homo sapiens) (UniProt Q92731); experiment: qHTS assay to identify small molecule antagonists of the estrogen receptor beta (ER-beta) signaling pathway (AID 1259378; active = well fitted inhibition curve with a large enough effect in the signal ratio in the repeat runs, not every such curve was filed as active; the % refers to the signal ratio)
Method in brief: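 ER-beta-UAS-bla HEK293T (GripTite) cells in 2% charcoal-stripped FBS medium were preincubated 6 hr at 37C, dosed with compound, then stimulated with 1 nM E2 (final) for 16 hr; beta-lactamase reporter read by B/G FRET fluorescence after 2 hr substrate loading.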

[7] = qHTS assay to identify small molecule agonists of the androgen receptor (AR) signaling pathway in the presence of an antagonist - cell viability counter screen (AID 1259379);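 note: MDA-kb2 human breast cancer cells carrying an MMTV luciferase reporter; series mostly up to about 92 µM; nearly all actives have a fitted effect of over 25% in size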
Method in brief: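 Seed MDA-kb2 at 3,000 cells/well; incubate 5 hr, 37C, 0% CO2. Add nilutamide to 3.0uM final, then pin compounds at 15 concentrations. Incubate 16 hr. Add CellTiter-Fluor at 15 hr, read fluorescence after 1 hr.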

[8] = qHTS assay to identify small molecule agonists of the estrogen receptor beta (ER-beta) signaling pathway - cell viability counter screen (AID 1259380); note: nearly all actives have a fitted effect of over 30% in size
Method in brief: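 CellTiter-Glo read, 30 min RT, same wells as bla assay; cells ER-beta-UAS-bla HEK293T; 16 hr compound, 37C; medium 2% charcoal-stripped FBS.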

[9] = qHTS assay to identify small molecule antagonists of the sonic hedgehog signaling (Shh) pathway (AID 1259369; calls by dose curve; note: nearly all actives have a fitted effect of over 45% in size)
Method in brief: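 For antagonist detection, the reporter line received test compounds together with conditioned medium, incubated 24hr at 37 C, 5% CO2, then luminescence was recorded following 30min room-temperature luciferase reagent incubation.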

[10] = qHTS assay to identify small molecule antagonists of the sonic hedgehog signaling (Shh) pathway - cell viability counter screen (AID 1259367); note: nearly all actives have a fitted effect of over 55% in size
Method in brief: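 After a 4 hr settling period, 3T3 Gli1-Luc cells were treated with DMSO-dissolved chemicals and conditioned medium, kept 24 hr at 37C in 5% CO2, and assayed for viability by CellTiter-Fluor fluorescence following 1 hr reagent incubation.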
% is set by controls: 0 for no effect and ±100 for the full control effect.

Estrogen receptor beta (Homo sapiens), sequence (Q92731 whole entry, looked up): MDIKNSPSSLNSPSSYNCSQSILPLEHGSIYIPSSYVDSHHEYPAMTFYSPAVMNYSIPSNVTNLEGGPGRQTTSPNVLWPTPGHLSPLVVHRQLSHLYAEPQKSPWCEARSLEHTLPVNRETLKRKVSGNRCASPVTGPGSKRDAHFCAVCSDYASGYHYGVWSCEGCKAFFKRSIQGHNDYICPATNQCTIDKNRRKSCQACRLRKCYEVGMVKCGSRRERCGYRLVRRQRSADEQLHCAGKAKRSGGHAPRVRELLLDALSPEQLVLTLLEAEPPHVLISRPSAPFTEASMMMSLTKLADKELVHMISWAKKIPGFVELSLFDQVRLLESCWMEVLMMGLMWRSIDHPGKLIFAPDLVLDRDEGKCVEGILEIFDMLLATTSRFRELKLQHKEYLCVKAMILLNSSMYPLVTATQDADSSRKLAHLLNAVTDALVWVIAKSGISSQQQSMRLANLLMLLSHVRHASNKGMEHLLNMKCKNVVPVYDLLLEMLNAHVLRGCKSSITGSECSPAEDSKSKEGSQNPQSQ

CC1(C)CC(OC(=O)CCCCCCCCC(=O)OC2CC(C)(C)NC(C)(C)C2)CC(C)(C)N1
inactive: activity change, negative = inhibition [1] 6.2% [at 19 µM] | activity change, negative = cytotoxicity [2] -7.5% [at 19 µM] | viability change, negative = cytotoxic [3] -15.1% [at 19 µM] | activity change [4] 0.253% [at 18.9 µM] | activation [5] -4.04% [at 19 µM] | activity, negative = inhibition [6] -12.7% [at 19 µM] | activity change, negative = cytotoxicity [7] 0.897% [at 19 µM]

COC(=O)c1ccccc1C(=O)O
inactive: Potency [1] | outcome [2] | outcome [3] | outcome [4] | Potency [6] | outcome [7] | outcome [8]

COC(C)(OC)OC
inactive: Potency [1] | outcome [2] | outcome [3] | outcome [4] | Potency [9] | outcome [7] | outcome [8]

O=C(NCN1CCOCC1)c1cnccn1
inactive: Potency [1] | outcome [2] | outcome [3] | outcome [10] | outcome [4] | outcome [8]

CC(C)C1OCCN1CCOC(=O)NCCCCCCNC(=O)OCCN1CCOC1C(C)C (stereo not drawn)
inactive: Potency [1] | outcome [2] | outcome [3] | outcome [4] | Potency [9] | Potency [5] | Potency [6] | outcome [7] | outcome [8]

CCC(=O)c1c(O)cc(O)cc1O
inactive: Potency [1] | outcome [2] | outcome [3] | outcome [4] | Potency [6] | outcome [7]

COC(=O)c1cccc(Cl)c1
inactive: Potency [1] | outcome [2] | outcome [3] | outcome [4] | Potency [9] | Potency [5] | Potency [6] | outcome [7] | outcome [8]

CN(C)CC/C=C1/c2ccccc2COc2ccc(CC(=O)O)cc21
inactive: Potency [1] | outcome [2] | outcome [3] | outcome [4] | Potency [5] | Potency [6] | outcome [7] | outcome [8]

NC(=O)[C@@H]1CSSCCC(=O)N[C@@H](CCCCN=C(N)N)C(=O)NCC(=O)N[C@@H](CC(=O)O)C(=O)N[C@@H](Cc2c[nH]c3ccccc23)C(=O)N2CCC[C@H]2C(=O)N1 ([Mpa][hArg]GDWPC-NH2; disulfide 1-7)
inactive: Potency [1] | outcome [2] | outcome [3] | outcome [10] | outcome [4] | outcome [8]

CCCCCCCCCCCCCCC(=O)NC(CO)CCCCCCCCCCCCCC (stereo not drawn)
inactive: Potency [1] | outcome [2] | outcome [3] | outcome [4] | Potency [9] | Potency [6] | outcome [7] | outcome [8]

C[Si]1(C)O[Si](C)(C)O[Si](C)(C)O[Si](C)(C)O[Si](C)(C)O1
inactive: Potency [1] | outcome [2] | outcome [3] | outcome [4] | outcome [7] | outcome [8]

C[C@]12CCC(=O)C=C1CC[C@H]1[C@@H]3CC[C@](O)(C(=O)CO)[C@@]3(C)C[C@H](O)[C@@]12F
inactive: Potency [1] | outcome [2] | outcome [3] | outcome [4] | Potency [9] | Potency [5] | Potency [6] | outcome [7] | outcome [8]

CN(C)CCOC(=O)C(c1ccccc1)C1(O)CCCC1 (stereo not drawn)
inactive: Potency [1] | outcome [2] | outcome [3] | outcome [4] | Potency [6] | outcome [7] | outcome [8]

CN1C[C@@H]2C[C@H]1CN2c1cc2c(cc1F)c(=O)c(C(=O)O)cn2C1CC1
inactive: activity change, negative = inhibition [1] 2.17% [at 19 µM] | activity change, negative = cytotoxicity [2] 5.3% [at 19 µM] | viability change, negative = cytotoxic [3] -1.9% [at 19 µM] | activity change [4] -1.48% [at 18.9 µM] | activity change, negative = inhibition [9] -3.45% [at 19 µM] | activity change, negative = cytotoxicity [8] 1.14% [at 19 µM]

O=C1NC(c2ccccc2)(c2ccccc2)C(=O)N1COP(=O)(O)O
inactive: Potency [1] | outcome [2] | outcome [3] | outcome [4] | Potency [9] | outcome [7] | outcome [8]

CCCCOC(=O)[C@H](C)O
inactive: Potency [1] | outcome [2] | outcome [3] | outcome [10] | outcome [4] | outcome [7] | outcome [8]

Cc1ccc(C(C)NC(=O)[C@@H](NC(=O)OC(C)C)C(C)C)cc1 (stereo partly drawn)
inactive: Potency [1] | outcome [2] | outcome [3] | outcome [4] | outcome [8]

CC(=O)O[C@@H]1CC2CCC1(C)C2(C)C (stereo partly drawn)
inactive: Potency [1] | outcome [2] | outcome [3] | outcome [4] | Potency [9] | Potency [5] | Potency [6] | outcome [7] | outcome [8]

Cc1c(NC(=O)c2cccnc2)c(=O)n(-c2ccccc2)n1C
inactive: Potency [1] | outcome [2] | outcome [3] | outcome [4] | Potency [9] | outcome [7] | outcome [8]

CCCCSCCCC
inactive: Potency [1] | outcome [2] | outcome [10] | outcome [4] | Potency [9] | Potency [5] | Potency [6] | outcome [7]

c1ccc2cnccc2c1
inactive: Potency [1] | outcome [2] | outcome [3] | outcome [4] | Potency [9] | outcome [7] | outcome [8]

CCO
inactive: Potency [1] | outcome [2] | outcome [3] | outcome [4] | Potency [9] | Potency [6] | outcome [7] | outcome [8]

CC(=O)OC(C)=O
inactive: Potency [1] | outcome [2] | outcome [3] | outcome [4] | outcome [7] | outcome [8]

CC(=O)N[C@@H](CO)C(=O)N[C@@H](CC(=O)O)C(=O)N[C@@H](CCCCN)C(=O)N1CCC[C@H]1C(=O)O (Ac-SDKP-OH)
inactive: Potency [1] | outcome [2] | outcome [3] | outcome [4] | Potency [6] | outcome [7]

CCCCCCCCCCCCCBr
inactive: Potency [1] | outcome [2] | outcome [3] | outcome [10] | outcome [4] | outcome [7] | outcome [8]
